14 molecules from PubChem BioAssay can be followed below.

Calls of active or inactive are those of the source. Unless noted, the rule behind the calls is not given here.

The test system of assay [1] is Wnt5a (protein binding on small-molecule microarray). Nature of the assay: small molecules binding Wnt5a protein – biophysical, small-molecule microarray, 635/667 nm fluorescence, primary screen (AID 1142).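 Note: fluorescence read at 667 nm with signal to noise per printed feature.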 The note with it: 635 nm fluorescence, higher = more signal.
A short description of assay [2]: ATP-based viability of Huh7 replicon cells – cell-based, CellTiter-Glo luminescence, basal, 48 h, cytotoxicity control for HCV replication inhibitor project, primary screen (AID 1143).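 Note: Huh7 hepatoma cells carrying a hepatitis C replication reporter with no stimulus; test concentration not given here.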 To be noted: higher = more signal, called active from +8 up or from −8 down.
Assay [3] in a line: Pseudomonas biofilm growth suppression – PAO1 strain, BacTiter-Glo luminescence, LB-PBS, primary screen (AID 1144). To be noted: P. aeruginosa PAO1 biofilm, 12 h, higher = more signal.
Assay [4] is described as follows: basal CRE-LacZ reporter activity in PC12 – cell-based, unstimulated, primary screen (AID 1145). The note with it: no forskolin, luminescence, 4.5 h, higher = more signal, called active from +8 up or from −8 down.
Assay [5] can be described thus: forskolin-driven CRE-LacZ activity in PC12 – cell-based, CRE-LacZ reporter, forskolin-stimulated, primary screen (AID 1146).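 Note: PC12 cells with 6xCRE LacZ reporter stimulated by forskolin 10 µM; beta-galactosidase reporter signal reflecting CREB driven transcription.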 The note with it: luminescence, 4.5 h, higher = more signal, called active from +8 up or from −8 down.
Assay [6] deals with Streptavidin (Streptomyces avidinii) (UniProt P22629). The assay can be described thus: compounds binding control protein streptavidin – biophysical, small-molecule microarray, 635/667 nm fluorescence, artefact control for SMM compound annotation, primary screen (AID 1147).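 Note: signal reflects streptavidin binding to arrayed compounds as a control protein.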 The note with it: higher = more signal.
Streptavidin (Streptomyces avidinii), sequence (P22629 whole entry, looked up): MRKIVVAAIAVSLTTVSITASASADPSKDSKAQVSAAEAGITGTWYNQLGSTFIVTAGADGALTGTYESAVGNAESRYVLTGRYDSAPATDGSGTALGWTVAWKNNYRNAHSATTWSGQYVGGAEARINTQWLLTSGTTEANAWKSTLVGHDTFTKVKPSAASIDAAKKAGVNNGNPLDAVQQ
Assay [7] in a line: probe aInhba binding on compound microarray – biochemical, small-molecule microarray, 635/667 nm fluorescence, primary screen (AID 1148).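 Note: score merges 667nm spot fluorescence with signal-to-noise for antibody binding to printed compounds.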 The note with it: higher = more signal.
Assay [8] addresses Torsin-1A (Homo sapiens) (UniProt O14656). Nature of the assay: TOR1A wild-type binding on microarray – cell lysate, small-molecule microarray, lysate, 635/667 nm, primary screen (AID 1149). The note with it: COS7 hTOR1A-WT lysate, 635 nm fluorescence, higher = more signal.
Assay [9] has the same target. The assay can be described thus: torsin A mutant lysate binding on microarrays – cell lysate, small-molecule microarray, COS7 lysate, 635/667 nm fluorescence, primary screen (AID 1150).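 Note: score pools 667 nm emission and signal to noise measuring lysate protein binding.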 To be noted: COS7 hTOR1A mutant lysate, 635 nm fluorescence, higher = more signal.
Assay [10] deals with Sonic hedgehog protein (Shh). The assay can be described thus: Sonic hedgehog microarray binding compounds – biochemical, small-molecule microarray, 635/667 nm fluorescence, primary screen (AID 1151).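 Note: Shh protein binding to compounds spotted on small-molecule microarray slides; score combines spot fluorescence intensity with signal-to-noise across triplicate slides.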 To be noted: 635 nm fluorescence, higher = more signal.

Torsin-1A (Homo sapiens), sequence (O14656 whole entry, looked up): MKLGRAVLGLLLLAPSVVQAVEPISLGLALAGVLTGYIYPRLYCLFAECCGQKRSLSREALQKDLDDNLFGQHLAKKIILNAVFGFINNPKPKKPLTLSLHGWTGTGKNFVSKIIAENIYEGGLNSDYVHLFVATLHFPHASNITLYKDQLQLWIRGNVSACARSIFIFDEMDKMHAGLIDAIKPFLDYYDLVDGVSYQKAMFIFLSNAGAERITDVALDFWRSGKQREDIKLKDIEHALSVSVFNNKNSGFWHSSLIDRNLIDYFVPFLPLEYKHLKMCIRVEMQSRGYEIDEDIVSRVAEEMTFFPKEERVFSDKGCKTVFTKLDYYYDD

Consider `COC(=O)C(CC#Cc1ccc2c(c1)[C@]1(C(=O)N2)[C@H](C(=O)O)[C@H]2C(=O)O[C@H](c3ccccc3)[C@H](c3ccccc3)N2[C@@H]1c1ccc(O)cc1)C(=O)OC`, for which the composite z-score was -0.265 in assay [1]; -0.641 in assay [6]; -0.0405 in assay [7]; -0.21 with Torsin-1A (Homo sapiens) [8]; 0.446 in the assay with Torsin-1A (Homo sapiens) [9]; -0.613 in assay [10]. The z-score in assay [2] is 0.674 (inactive); in [3] it was -0.208 (inactive); in [4], -0.467 (inactive); in [5], -0.686 (inactive).
As to `CC1(C)[C@@H]2CC(C(O)C3C=CC4C(=O)N(c5ccccc5)C(=O)C4N3Nc3ccccc3)=C[C@H]1C2` (stereo not given in full), the composite z-score is 0.0836 in assay [1]; 0.595 in [6]; 0.571 in assay [7]; -0.37 with Torsin-1A (Homo sapiens) [8]; -0.233 with Torsin-1A (Homo sapiens) [9]; -0.385 in [10]. The z-score is 0.355 (inactive) in assay [2], -0.959 (inactive) in assay [3], 1 (inactive) in [4] and 0.874 (inactive) in assay [5].
Take `CCCCCN1CC=CC23O[C@@H]4/C=C\CCCOC(=O)C4[C@H]2C(=O)N(C(CO)C(C)C)[C@@H]3C1=O` (stereo not given in full): the composite z-score is 0.175 in [1]; -0.739 in assay [6]; -0.128 in assay [7]; -0.731 with Torsin-1A (Homo sapiens) [8]; -0.436 with Torsin-1A (Homo sapiens) [9]; 0.976 in assay [10]. The z-score in [2] is -0.0623 (inactive); in assay [3] it was -1.6 (inactive); in assay [4], -0.899 (inactive); in assay [5], 0.373 (inactive).
Turning to `CN(C)C(=O)[C@]1(Cc2ccccc2N=[N+]=[N-])N=C(c2ccc(OCCCO)cc2)O[C@@H]1c1ccccc1`, the composite z-score in assay [1] was 0.8; in [6], 1.4; in assay [7], 0.0928; with Torsin-1A (Homo sapiens) [8], -0.09; with Torsin-1A (Homo sapiens) [9], 0.902; in [10] it was 0.0763. Also, the z-score was -4.59 (inactive) in assay [2], 1.77 (inactive) in assay [3], 0.69 (inactive) in assay [4] and -2.15 (inactive) in assay [5].
With `CCOC(=O)[C@H]1CC=C2CC1C(=O)N1CCC[C@@H]1[C@@H]2O[Si](C)(C)C(C)(C)C` (stereo not given in full), the composite z-score in assay [1] was -0.395; in assay [6], -1.49; in assay [7], -0.238; with Torsin-1A (Homo sapiens) [8], -0.55; in the assay with Torsin-1A (Homo sapiens) [9] it was -0.83; in [10] it was 0.398. The z-score was -6.23 (inactive) in assay [2], -0.451 (inactive) in [3], -0.776 (inactive) in [4] and -0.661 (inactive) in [5].
As to `COCCOC(=O)N1C(=O)[C@@]2(c3cc(C#Cc4ccc(OC)cc4)ccc31)[C@H](c1ccc(O)cc1)N1[C@H](c3ccccc3)[C@H](c3ccccc3)OC(=O)[C@H]1[C@@H]2C(=O)NC[C@H](O)c1ccccc1`, the composite z-score in assay [1] is 0.763; in [6] it was 0.452; in [7], -0.0259; with Torsin-1A (Homo sapiens) [8], 0.105; with Torsin-1A (Homo sapiens) [9], 1.07; in assay [10], 2.05. In addition, the z-score was -3.94 (inactive) in assay [2], -0.88 (inactive) in assay [3], -1.15 (inactive) in assay [4] and 0.7 (inactive) in assay [5].
Turning to `CCOC(=O)C[C@H]1[C@H](OC(=O)Cc2ccc3c(c2)OCO3)[C@@H](NC(=O)c2ccc(-c3ccccc3)cc2)c2cc(OCCCO)ccc2N1C(=O)c1ccc2ccccc2n1`, the composite z-score is 0.317 in assay [1]; 1.41 in assay [6]; -0.231 in [7]; -0.184 in the assay with Torsin-1A (Homo sapiens) [8]; 0.438 with Torsin-1A (Homo sapiens) [9]; 0.0508 in assay [10]. For the same molecule, the z-score in [2] is -4.97 (inactive); in assay [3], -0.157 (inactive); in assay [4] it was 4.93 (inactive); in assay [5], -0.87 (inactive).
Turning to `COc1cc(CO)cc(I)c1O[C@H]1C=C(C(=O)NCCO)C[C@@H](N(CCN2CCOCC2)C(=O)C2CCOC2)[C@@H]1O` (stereo not given in full), the composite z-score in assay [1] is -0.31; in assay [6] it was -0.512; in [7], -0.0195; with Torsin-1A (Homo sapiens) [8], 0.055; in the assay with Torsin-1A (Homo sapiens) [9] it was 0.399; in assay [10] it was 0.309. In addition, the z-score in [2] is -0.846 (inactive); in assay [3] it was 0.367 (inactive); in assay [4], 0.495 (inactive); in assay [5] it was -1.45 (inactive).
Take `CN1C(=O)C2C=CC(C(O)Cc3ccccc3)N(Nc3ccccc3)C2C1=O` (stereo not given): the composite z-score in assay [1] is -0.0943; in assay [6] it was 0.996; in [7] it was 0.0622; with Torsin-1A (Homo sapiens) [8] it was 0.279; with Torsin-1A (Homo sapiens) [9] it was 0.444; in assay [10], -0.52. Also, the z-score in [2] is 0.329 (inactive); in [3] it was -1.16 (inactive); in [4], 0.626 (inactive); in assay [5], 0.0426 (inactive).
With `COc1ccc([Si](C)(C)[C@@H]2[C@@H](CCO)O[C@]3(C(=O)N(Cc4ccc(N5C(=O)COc6ccccc65)cc4)c4ccccc43)[C@H]2C)cc1`, the composite z-score in assay [1] turned out to be 0.44; in [6] it was 0.636; in [7] it was 0.0261; in the assay with Torsin-1A (Homo sapiens) [8], 0.436; with Torsin-1A (Homo sapiens) [9], 0.586; in [10], 1.57. Besides, the z-score was -7.31 (inactive) in assay [2], -0.374 (inactive) in assay [3], 0.804 (inactive) in assay [4] and 2.02 (inactive) in assay [5].
As to `COC(=O)[C@@]1(Cc2ccc(F)cc2)[C@H]2c3cc(C(=O)N(C)C)n(CC4CC4)c3C[C@H]2CN1C(=O)c1ccccc1`, the composite z-score is 1.96 in [1]; 1.79 in [6]; 1.56 in [7]; -0.532 with Torsin-1A (Homo sapiens) [8]; 0.224 in the assay with Torsin-1A (Homo sapiens) [9]; -1.04 in assay [10]. Further, the z-score was -2.68 (inactive) in [2], 0.163 (inactive) in assay [3], 1.54 (inactive) in [4] and 0.581 (inactive) in assay [5].
For `C=CCOC(=O)[C@@H]1[C@H]2C(=O)O[C@H](c3ccccc3)[C@H](c3ccccc3)N2[C@H](c2ccc(OCCOC(=O)[C@@H]3C[C@@H]4C(=O)N[C@@H](CCCCN(C)C)C(=O)N4[C@@H]3c3ccc(O)cc3)cc2)[C@@]12C(=O)Nc1ccc(I)cc12`, the composite z-score turned out to be 0.312 in [1]; 0.321 in [6]; 0.0649 in [7]; 0.724 in the assay with Torsin-1A (Homo sapiens) [8]; 1.84 in the assay with Torsin-1A (Homo sapiens) [9]; 1.74 in assay [10]. The z-score in assay [2] is -0.768 (inactive); in assay [3] it was -0.975 (inactive); in assay [4], -0.675 (inactive); in assay [5], 0.595 (inactive).
Regarding `CCOC(=O)C[C@H]1[C@H](OC(=O)c2cc3ccccc3oc2=O)[C@@H](NC(=O)C2CCCCC2)c2cc(OCCCO)ccc2N1C(=O)c1ccccc1`, the composite z-score is -0.0359 in [1]; 0.191 in [6]; -0.0245 in assay [7]; 0.046 with Torsin-1A (Homo sapiens) [8]; 0.159 with Torsin-1A (Homo sapiens) [9]; 0.705 in [10]. Moreover, the z-score was -3.06 (inactive) in assay [2], 0.838 (inactive) in [3], 11 (active) in [4] and -1.65 (inactive) in assay [5].
Turning to `CCOc1cc(C(O)C2C=CC3C(=O)N(c4ccccc4)C(=O)C3N2Nc2ccccc2)ccc1O` (stereo not given), the composite z-score in [1] is -0.206; in assay [6] it was 0.0572; in assay [7] it was -0.128; with Torsin-1A (Homo sapiens) [8], -0.577; with Torsin-1A (Homo sapiens) [9], 1.66; in assay [10], -0.14. Also, the z-score in [2] is 0.318 (inactive); in assay [3], -0.802 (inactive); in [4] it was 2.15 (inactive); in assay [5] it was 0.838 (inactive).
